# Laboratory results from PubChem BioAssay (NCI).
# About 83,000 compounds went through this panel and 20% of them were active in at least one assay; those are over-represented in the sample as a whole.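 Growth was measured after 48 h exposure to one concentration of compound in 96-well plates. Values under 10 count as active.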 Active and inactive are the calls of the source.
# Test system: MDA-MB-435 melanoma
# Test: NCI-60 one-dose screen, 48 h (100 = growth as untreated, 0 = no growth, -100 = all killed)
# Conditions: 10 µM unless noted
row,SMILES,growth
1,CC(=O)Nc1ccc(-n2cnc3ccc(-c4ccc(O)cc4)cc32)cc1,44.7% (inactive)
2,Cc1ccc([C@H]2C(C(=O)c3ccc(Cl)cc3)C3(N[C@@H]2c2ccccc2)C(=O)Nc2ccc(Br)cc23)cc1 (stereo partly drawn),67.6% (inactive)
3,Cn1cc(-c2nnc(N)nc2-c2c[nH]c3ccc(Br)cc23)c2cc(Br)cnc21,33.6% (inactive)
4,COc1ccc(-c2nc(SCC(C)C)nc(NCCc3c[nH]c4ccccc34)c2C#N)cc1,80.7% (inactive)
5,COc1ccc(C(=O)/C=C/c2ccc(OCc3ccc(F)cc3)c(OC)c2)cc1OC,7.77% (active)
6,COc1c(F)ccc(C(=O)Nc2ccc3nc(NC(=O)C4CCCN(S(=O)(=O)c5cccc(C(F)(F)F)c5)C4)sc3c2)c1F (stereo not drawn),87.1% (inactive)
7,Cn1cc(-c2cc(N)n3nc(-c4c[nH]c5ccccc45)cc3n2)c2cccnc21,5.57% (active)
8,O=C(NNc1ccccc1)n1c(=O)c2ccccc2c(=O)n1-c1ccccc1,97.8% (inactive)
9,Cc1nc(Nc2ccccn2)sc1C(=O)CC(SCC(=O)Nc1ccc(Cl)cc1)c1ccccc1F (stereo not drawn),-60% (active)
10,N#Cc1c(-c2cccc(Cl)c2Cl)cc(-c2c[nH]c3ccccc23)[nH]c1=O,57.7% (inactive)
11,CC(=O)Nc1cccc(Nc2nc(NCc3ccccc3)c3ccccc3n2)c1,-92.8% (active)
12,Clc1cccc(Cl)c1/C=C/c1cc(/C=C/c2ccc(Br)cc2)c2ccccc2n1,99.9% (inactive)
13,N#Cc1c(-c2ccccc2Cl)cc(-c2c[nH]c3ccccc23)[nH]c1=O,23.6% (inactive)

# Test system: SW-620 colon
# Test: as above
# Conditions: 10 µM unless noted
row,SMILES,growth
1,Cc1ccc(S(=O)(=O)c2nc(S(=O)(=O)c3ccc(C)cc3)c(N3CCC(O)CC3)s2)cc1,44.7% (inactive)
2,Cc1sc2c(c1C)C(c1ccc(Cl)cc1)=N[C@@H](CC(=O)NCCCCCNC(=O)COc1ccc(C3CCC(=O)NC3=O)cc1)c1nnc(C)n1-2 (stereo partly drawn),23.1% (inactive)
3,COc1ccc2c(c1)C(=N/N=C(\C)c1ccc(OC)c(S(N)(=O)=O)c1)C(=O)N2,93.9% (inactive)
4,COc1ccc(-c2nc3cc(C)ccc3n2CC(=O)N=Nc2c(O)[nH]c3ccc(Cl)cc23)cc1,12.4% (inactive)
5,O=C(c1ccc(OCCN2CCOCC2)cc1)C1[C@H](c2ccc(Cl)cc2)[C@@H](c2ccccc2)NC12C(=O)Nc1ccc(Br)cc12 (stereo partly drawn),37.3% (inactive)
6,Cc1ccccc1[C@H]1C(C(=O)c2ccc(Cl)cc2)C2(N[C@@H]1c1ccccc1)C(=O)Nc1ccc(Cl)cc12 (stereo partly drawn),-9.32% (active)
7,COc1cc(C2CC(c3cc(OC)c(OC)c(OC)c3)=NN2C(C)=O)ccc1OCc1ccccc1 (stereo not drawn),55.1% (inactive)
8,Cc1cccc(NC(=O)[C@]23CCC(C)(C)CC2C2=CCC4[C@@]5(C)C[C@@H](O)[C@H](O)[C@@](C)(CO)C5CC[C@@]4(C)[C@]2(C)CC3)c1 (stereo partly drawn),33.2% (inactive)
9,CC12CC[C@@H]3[C@]4(C)COC(c5cn[nH]c5-c5ccc(Cl)cc5)O[C@@H]4CC[C@@]3(C)[C@@H]1CC(C1=CCOC1=O)O2 (stereo partly drawn),49.4% (inactive)
10,S=c1c2ccccc2nc2n1CCc1c-2[nH]c2ccccc12,80.9% (inactive)
11,CCCCSc1nc(NCCc2c[nH]c3ccccc23)c(C#N)c(-c2ccccc2)n1,4.59% (active)
12,CC(C)c1sc(NC(=O)c2cc(NC(=O)c3cc(NC(=O)c4cscn4)cn3C)cn2C)nc1C(=O)NCCCN(C)C,20.5% (inactive)
13,CC(=O)Nc1ccc(-n2cnc3ccc(-c4ccc(O)cc4)cc32)cc1,39.2% (inactive)
14,Cc1ccc(NCC(=O)Cn2cc(COc3ccc(C=Nc4cnc5ccccc5c4)cc3)nn2)cc1,113% (inactive)
15,Cc1ccc([C@H]2C(C(=O)c3ccc(Cl)cc3)C3(N[C@@H]2c2ccccc2)C(=O)Nc2ccc(Br)cc23)cc1 (stereo partly drawn),70.6% (inactive)
16,COc1ccc(-c2nc(SCC(C)C)nc(NCCc3c[nH]c4ccccc34)c2C#N)cc1,72.7% (inactive)
17,S=C(Nc1ccccc1)Nc1ccc(OCc2nc3ccccc3[nH]2)cc1,48% (inactive)
18,COc1ccc(C(=O)/C=C/c2ccc(OCc3ccc(F)cc3)c(OC)c2)cc1OC,7.65% (active)
19,COc1c(F)ccc(C(=O)Nc2ccc3nc(NC(=O)C4CCCN(S(=O)(=O)c5cccc(C(F)(F)F)c5)C4)sc3c2)c1F (stereo not drawn),99.9% (inactive)
20,Cn1cc(-c2cc(N)n3nc(-c4c[nH]c5ccccc45)cc3n2)c2cccnc21,-53.7% (active)
